Measured values as given in the supplement of paper PMC3334620.
Over roughly 33,000 sequences, “E-score (-0.5 to 0.5)” has its median near -0.054; the highest 2% begin near 0.35. The sample as a whole holds a higher share of the highest values than the screen did.

target: T1, Stb5 (UniProt P38699); assay: PBM E-score (8-mer binding enrichment) (E-score (-0.5 to 0.5)); higher = stronger / more preferred TF binding; conditions: protein concentration: 200 nM; construct: GST-full length
T1 sequence: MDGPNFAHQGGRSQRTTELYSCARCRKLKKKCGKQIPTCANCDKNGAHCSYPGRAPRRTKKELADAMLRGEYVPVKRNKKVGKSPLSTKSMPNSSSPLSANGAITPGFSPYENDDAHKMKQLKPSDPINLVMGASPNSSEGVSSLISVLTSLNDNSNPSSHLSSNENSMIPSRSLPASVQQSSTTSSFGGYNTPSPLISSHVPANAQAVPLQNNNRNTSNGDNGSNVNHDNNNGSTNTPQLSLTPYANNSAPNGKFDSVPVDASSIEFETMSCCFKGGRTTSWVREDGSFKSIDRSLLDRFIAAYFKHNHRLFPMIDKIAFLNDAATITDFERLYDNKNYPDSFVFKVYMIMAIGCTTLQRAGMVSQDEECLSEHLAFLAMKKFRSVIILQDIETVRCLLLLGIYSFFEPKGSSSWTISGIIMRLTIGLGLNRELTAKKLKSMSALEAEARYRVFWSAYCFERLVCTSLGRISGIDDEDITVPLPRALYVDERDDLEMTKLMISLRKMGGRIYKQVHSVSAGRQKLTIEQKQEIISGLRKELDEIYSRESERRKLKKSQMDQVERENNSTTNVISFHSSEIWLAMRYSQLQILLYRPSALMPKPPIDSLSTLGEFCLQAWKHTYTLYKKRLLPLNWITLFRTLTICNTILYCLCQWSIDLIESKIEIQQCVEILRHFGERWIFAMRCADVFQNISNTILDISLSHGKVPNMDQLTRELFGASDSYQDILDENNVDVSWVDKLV
Procedure, shortened: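 Yeast transcription factors, full-length or as DNA-binding domains, were expressed with a GST tag using PURExpress in vitro transcription/translation. At about 100-200 nM they were applied to universal all-10-mer Agilent arrays, double-stranded by primer extension on fresh or once-stripped slides. Fluorescent anti-GST detected bound protein, and masliner normalised the scans. E-scores for ungapped eight-base words, pooled with reverse complements, came from the Universal PBM Analysis Suite.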

Row | Sequence | PBM E-score
1 | TTCACCAA | -0.0231
2 | AATCTGTG | -0.207
3 | GGCCGATA | 0.266
4 | TGTAGCAA | -0.0607
5 | AAATGCCG | 0.435
6 | AACTCATC | -0.116
7 | GGAACCCC | 0.19
8 | AAGTCCGG | 0.43
9 | GCTGACCA | -0.169
10 | CAGTTCCG | 0.0961
11 | GCCCCTAC | 0.076
12 | CGCTCCGC | 0.164
13 | CCTGGTCG | 0.0613
14 | AGAGCAGA | -0.138
15 | GGGACCGA | 0.257
16 | GCGCCTCC | -0.0611
17 | ATCTTGGG | -0.145
18 | TGTATACA | 0.0199
19 | CCCCGGGG | 0.393
20 | GCCCTACC | -0.0725
21 | ACCCCCGG | 0.336
22 | TCCGTGCA | 0.23
23 | GAGCCCGC | 0.252
24 | CCATACCG | 0.202
25 | CCCATGGG | -0.194

Row | Sequence | PBM E-score
26 | ATGCGTTG | -0.0346
27 | ACGCGGTA | 0.215
28 | CAACACTG | -0.305
29 | TGGAGACA | -0.254
30 | GGTGATAA | 0.415
31 | AAGTGCCG | 0.409
32 | AACGCCGC | 0.448
33 | CGCGGGGA | 0.305
34 | CACCGCGC | 0.401
35 | GCACCGAA | 0.358
36 | CCCGTCGG | 0.435
37 | AGGCATCA | -0.202
38 | GGAGTTAC | 0.365
39 | CTAACACC | 0.401
40 | CTAACACA | -0.0526
41 | GCCACCGC | 0.335
42 | ATACCGCA | 0.325
43 | ACGCCATG | -0.293
44 | CGGGGCTA | 0.454
45 | AAACCGAC | 0.222
46 | GGGTCCCA | -0.0448
47 | GGCTCGAC | -0.113
48 | CAACATTA | -0.0568
49 | AACCGTCC | -0.0366
50 | ATTCGAGG | 0.0182

Row | Sequence | PBM E-score
51 | CCTGTTTA | 0.0509
52 | ACTCATAT | -0.0119
53 | CACGGTGC | 0.306
54 | AGATCCAC | -0.00803
55 | ATCACCGG | 0.37
56 | CACCGTAC | 0.213
57 | ATAACCCC | 0.412
58 | CAGGCGAA | -0.257
59 | CCACCTAA | -0.0966
60 | CGGGTTTC | 0.273
61 | ACCAAGCA | -0.0711
62 | AGAGTCCC | 0.0723
63 | AAGACCAG | -0.107
64 | AAAAAGTC | 0.175
65 | GAAAACCC | 0.278
66 | ATACCGAT | 0.353
67 | CGCGGCAC | 0.288
68 | CCCAGGAA | -0.286
69 | AGGTCCGG | 0.382
70 | CCCCGCCA | 0.406
71 | CTAAGGCC | 0.262
72 | CGGACCGC | 0.298
73 | GGACGGGA | 0.1
74 | CTAATCCC | 0.354
75 | ACACCGTA | 0.346

Row | Sequence | PBM E-score
76 | GTCGTTAA | -0.0792
77 | CCGGCGGA | 0.385
78 | GACCAAAC | -0.0734
79 | GCGCCAGC | 0.112
80 | CCACTAGG | -0.166
81 | GGGTCCGA | 0.332
82 | TAACTCTA | -0.0643
83 | ATGAAAGC | -0.0893
84 | CGGCTTAA | 0.351
85 | CTTGGGCA | -0.0874
86 | ACAGGATC | -0.312
87 | AAGCGGAG | 0.252
88 | GAGATTGC | -0.0088
89 | CAAGGCCG | 0.236
90 | AATACCGA | 0.415
91 | CCCCCAAG | -0.233
92 | CCATGCAA | -0.00387
93 | AACCGTGT | -0.115
94 | CTAGCACC | 0.336
95 | GCCGGACA | 0.401
96 | ACTCCGAC | 0.425
97 | GGGAGGCA | 0.111
98 | CCGAAGCG | 0.225
99 | AGCCGCCC | 0.144
100 | TACGGGCA | 0.143

Row | Sequence | PBM E-score
101 | AAACGGAT | 0.197
102 | AAAAAGAT | -0.291
103 | GGTGTTAC | 0.4
104 | ATAAATCA | -0.129
105 | CCGCCCCG | 0.409
106 | GGTGCTCA | 0.0877
107 | CGACGGAA | 0.262
108 | AGCGGGAG | 0.0448
109 | CCTGCCCC | 0.0235
110 | TAGGCCGA | 0.125
111 | CGCCGCGC | 0.368
112 | CACCGTCA | 0.333
113 | CTCCAGCC | -0.15
114 | GAGGCTGC | -0.213
115 | ACGGAGCG | 0.299
116 | GTCACCGA | 0.285
117 | CCAATCTA | -0.0421
118 | CCTGACTC | -0.153
119 | GGGTGCCA | -0.012
120 | ATATATCC | 0.398
121 | CAGCTGGG | -0.0897
122 | CCCCCCCG | -0.255
123 | ACTTGAGC | -0.28
124 | GTCTTTTA | -0.0581
125 | AATCGGGG | 0.372

Row | Sequence | PBM E-score
126 | GACCGCTC | 0.267
127 | CCGCGTTC | 0.193
128 | GCCACCGA | 0.139
129 | CGCACTTC | 0.0228
130 | CGGCCTCA | 0.363
131 | CTCGGGGA | 0.0793
132 | ATCGGTGG | 0.276
133 | CTCCGGTA | 0.316
134 | CTTTAGCA | 0.133
135 | CGCTAGAG | 0.0369
136 | TCGCTCCA | -0.126
137 | CAAGAGAC | -0.146
138 | GACCTCTC | -0.126
139 | AAGTCCTG | 0.0166
140 | TATAGGCA | -0.262
141 | CCTCTCCG | -0.171
142 | CGCCTGGA | -0.0581
143 | CTCCATAC | -0.0338
144 | ACTTACCG | 0.195
145 | CTTCTGTA | -0.09
146 | AAAGTCCT | 0.108
147 | AGGTCGGC | 0.293
148 | AGTGCCGG | 0.407
149 | ATAACTCC | 0.429
150 | GCCTCACA | -0.212

Row | Sequence | PBM E-score
151 | GAACCTTC | -0.201
152 | CAGAGGGA | -0.261
153 | AGGCGGAC | 0.356
154 | CGACCCGC | 0.198
155 | TCCACCGA | 0.176
156 | AACCCGTC | 0.183
157 | AAACCAGG | -0.00613
158 | ATCGGACC | 0.398
159 | CCCTCTTA | -0.167
160 | CGCATCTC | -0.00684
161 | AACCTAGC | -0.17
162 | ATATTCCG | 0.171
163 | AGCTATTC | -0.0735
164 | CGAAGAGA | -0.138
165 | ATCCGACA | 0.283
166 | TCCGACGA | 0.252
167 | AGCGGACT | 0.39
168 | AAAGGCCG | 0.446
169 | TAATAAGA | 0.0281
170 | ATGTCCCG | 0.219
171 | ACGGACCA | 0.237
172 | GGCCGGCA | 0.289
